Source: PubChem (National Center for Advancing Translational Sciences (NCATS))
HCV inhibitor: qHTS Assay for Inhibitors of Hepatitis C Virus (HCV); 340,000 tested, 3.4% active; Potency, µM (top dose mostly 41.8 µM), for the others: at the highest dose activity change, negative = inhibition, actives largely listed as inhibitors; Huh7.5.1 HCVcc-Cre infection, luciferase reporter, 44 h; further: potency means the concentration at half of the fitted maximal effect; on the % scale 0 is the no-effect control and ±100 the full control effect
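1,000 cells/well; 4 h culture; + compound; + HCVcc-Cre (~0.5 moi); 44 h; luciferase substrate, RT 15 min; read 15 sec.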
Shiga inhibitor: A qHTS for Small Molecule Inhibitors of Shiga Toxin. Vero cells, Shiga toxin protein synthesis inhibition reporter. AID 2315, 2010. inhibition, % at 38.7 µM. 290,000 tested, 9.2% active; in the data active means inhibition mostly above about 28%, no sharp cut-off; inactive means mostly below about 43%; further: 0% is about no effect
Pf growth 96h: Primary qHTS for delayed death inhibitors of the malarial parasite plastid, 96 hour incubation; Potency, µM (highest dose often 28.7 µM), inactives show top-dose activity change, negative = inhibition, actives largely listed as inhibitors; AID 504834, 2011; P. falciparum luciferase reporter growth, 96 h; 320,000 tested, 6.9% active; further: potency means the concentration at half of the fitted maximal effect; on the % scale 0 is the no-effect control and ±100 the full control effect
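Compounds incubated with erythrocytes infected by luciferase-expressing P. falciparum (2% hematocrit, 0.05% parasitemia final) for 96 hours, 37 C in 5% CO2. Growth inhibition scored as decreased luciferase luminescence.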
AMA1 RON2 block: qHTS for Inhibitors of AMA1-RON; Towards Development of Antimalarial Drug Lead: Primary Screen; AlphaScreen AMA1-biotinylated RON2 peptide binding; Potency, µM (titrated, usually from 58.2 µM), for inactives: at the top dose activity change, negative = inhibition, most hits filed as inhibitors; 360,000 tested, 0.2% active;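 further: potency means the concentration at half of the fitted maximal effect; 0% = vehicle wells and -100% = peptide control; nearly all actives have a fitted effect of over 45% in size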
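AMA1 (3D7) with his tag at 25 nM final met compounds first, then biotinylated RON2 peptide at 25 nM; detection used donor plus acceptor beads, 10 µg/mL apiece, read by AlphaScreen after 30 min at room temperature.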
CHX counter: Cycloheximide Counterscreen for Small Molecule Inhibitors of Shiga Toxin; cell reporter, cycloheximide protein synthesis inhibition counterscreen; max response, %; 300,000 tested, 12% active; AID 2314, 2010; in the data active means max response mostly above about 13%, no sharp cut-off; inactive means mostly below about 14%; further: read at 38.3 µM for the half of the compounds with a filed dose; 0% is about no effect
Pf growth 48h: Primary qHTS for delayed death inhibitors of the malarial parasite plastid, 48 hour incubation; P. falciparum luciferase growth in erythrocytes, 48 h; 310,000 tested, 5.9% active; Potency, µM (top dose mostly 28.7 µM), without a hit: at the top dose activity change, negative = inhibition, usual class: inhibitors; further: potency means the concentration at half of the fitted maximal effect; on the % scale 0 is the no-effect control and ±100 the full control effect
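Luciferase-expressing parasites in RBCs, 2% Hct / 0.1% parasitemia final; RPMI 1640 + 0.5% Albumax; 37 C, 5% CO2, one generation; luminescence read-out, lower signal = inhibition.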
* marks the source's active call; other numbers are inactive results; [ ] = dose if it differs, or a comment. Hits are enriched below; roughly 21% of the tested compounds scored in any of these assays. Unless noted, the call rests on the fitted dose curve; in most records, active means well fitted curve in the direction sought with a large enough effect; inconclusive means small, poorly fitted or top-dose-only effect, or another doubt; inactive means no such curve, though single readings can be large; an effect the other way counts as inactive or inconclusive.

CCOC(=O)CCn1c(=S)n(CCC(=O)OCC)c2ccccc21 was read as HCV inhibitor 0%, Shiga inhibitor -12, Pf growth 96h 42%, AMA1 RON2 block 9%, CHX counter -3 and Pf growth 48h 3.7µM*.
Screening CSc1nc2ccccc2c(=O)n1C1CCOC(C)(C)C1 (stereo unspecified) returned HCV inhibitor -16%, Shiga inhibitor -5, Pf growth 96h 68%, AMA1 RON2 block -4%, CHX counter -4 and Pf growth 48h 27%.
`CC(=O)OC[C@H]1O[C@@H](O/N=C(\C)CCN2CCCCc3nc(C)c(C)cc32)[C@H](OC(C)=O)[C@@H](OC(C)=O)[C@@H]1OC(C)=O` gave HCV inhibitor 0%[8.37 µM], Shiga inhibitor -11, Pf growth 96h 0%, CHX counter -2 and Pf growth 48h -22%.
For COc1ccc(O)c(CN2CCCC(N3CCc4ccccc4C3)C2)c1 (stereo unspecified) the results were HCV inhibitor -8%, Shiga inhibitor -1, Pf growth 96h inconclusive, AMA1 RON2 block 23%, CHX counter 5 and Pf growth 48h 12µM*.
`Cc1ccc(COC(=O)NCc2cccnc2)cc1` gave HCV inhibitor 11%, Shiga inhibitor -2, Pf growth 96h inconclusive, AMA1 RON2 block -2%, CHX counter -2 and Pf growth 48h 13%.
`CCOc1ccc(C(=O)C2CCN(C(=O)c3ccc([N+](=O)[O-])cc3)CC2)cc1` gave HCV inhibitor 10µM*, Shiga inhibitor 8, Pf growth 96h inconclusive, AMA1 RON2 block -2%, CHX counter 2 and Pf growth 48h -1%.
Nc1cc(C(=O)OCC(=O)N2CCCC2)ccc1Cl was read as HCV inhibitor -1%, Shiga inhibitor 50*, AMA1 RON2 block 11%, CHX counter 31* and Pf growth 48h 67%.
For CNC(=O)c1ccc(-c2ccc(Cl)c(Cl)c2)s1 the results were HCV inhibitor inconclusive, Shiga inhibitor 66*, Pf growth 96h inconclusive, AMA1 RON2 block 40%, CHX counter 42* and Pf growth 48h inconclusive.
Screening COCC1CCCCN1C(=O)C1CCN(c2nc(-c3ccccc3)nc3c2CCC3)CC1 (stereo unspecified) returned HCV inhibitor inconclusive, Shiga inhibitor 27, Pf growth 96h -24%, AMA1 RON2 block -13%, CHX counter 15 and Pf growth 48h 9.3µM*.
COc1ccc([C@@H]2CC=C(C(=O)O)[C@H](c3ccccc3F)N2S(=O)(=O)c2ccccc2C)cc1 was read as HCV inhibitor 21%, Pf growth 96h inconclusive, AMA1 RON2 block -6% and Pf growth 48h inconclusive.
Screening COc1ccc(-c2csc(NCc3ccco3)n2)cc1 returned HCV inhibitor inconclusive, Shiga inhibitor 72*, AMA1 RON2 block -8%, CHX counter 42* and Pf growth 48h 185%.
COc1ccc(N(C(=O)CCl)C(C(=O)NCCc2ccccc2)c2cccs2)cc1Cl (stereo unspecified) was read as HCV inhibitor 0.56µM*, Shiga inhibitor -22, Pf growth 96h 4.7µM*, AMA1 RON2 block -4%, CHX counter -6 and Pf growth 48h 9.3µM*.
COc1ccc(-c2csc(NC(C)c3nc4cc(C(F)(F)F)ccc4n3CCOCCO)n2)cc1 (stereo unspecified) was read as HCV inhibitor 8.9µM* and AMA1 RON2 block 30%.
For COc1ccc(NC(=O)c2sc3nc(-c4cccnc4)ccc3c2N)cc1 the results were HCV inhibitor 14%, Shiga inhibitor 18, Pf growth 96h -6%, AMA1 RON2 block 10%, CHX counter -2 and Pf growth 48h -1%.
For Cc1ccc(NC(=O)c2ccc(Br)o2)cc1S(=O)(=O)N(C)C the results were HCV inhibitor inconclusive, Shiga inhibitor 78*, Pf growth 96h 21%, AMA1 RON2 block -4%, CHX counter 24* and Pf growth 48h -3%.
O=C(COC(=O)c1ccc(S(=O)(=O)C(F)F)cc1)Nc1cccnc1Cl was read as HCV inhibitor 13%, Pf growth 96h 11%, AMA1 RON2 block 6% and Pf growth 48h -19%.
